Compound activity as filed in PubChem BioAssay.
DSG3 Ab inh: blocks pemphigus antibody binding to human desmoglein-3; P32926; 310,000 compounds, 0.48% hits; DSG3-coupled beads, scFv-anti-DSG3-GFP binding, flow cytometry; active compounds read low; binding (percent of control), % at 10 µM; AID 588358;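 active = binding more than 3 SD below its plate's average and above zero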;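 also: hits lower antibody fragment binding to DSG3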
ADAM10 inh: inhibitors of human ADAM10; inhibition, % at 7 µM; AID 720582; 370,000 compounds, 0.62% hits; recombinant ADAM10, EDANS/DABCYL FRET peptide cleavage, 3 h; O14672;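 active = inhibition above a per-campaign cutoff equal to the mean of compounds falling between control-based bounds plus 3 SD, cut at about 20% in these data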
rCAG binder: binds r(CAG) RNA repeats. 370,000 compounds, 1.3% hits. AID 651821. inhibition, % at 3 µM. r(CAG) RNA repeat, TO-PRO-1 dye displacement fluorescence;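 active = inhibition above the plate cutoff, the mean of all test compounds on that plate plus 3 SD, cut at about 35% in these data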;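 also: higher means more dye released from RNA so lower well fluorescence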
KLK7 zymogen act: activates the human kallikrein-7 zymogen | P49862 | purified proKLK7, EDANS-DABCYL substrate fluorescence; 100% is mature enzyme control, 0% vehicle | activation, % at 7 µM | 370,000 compounds, 0.9% hits | AID 652039;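 active = activation above the mean of all tested compounds plus 3 SD, computed per campaign excluding outliers beyond control limits, cut at about 13% in these data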
Target sequence (P49862 whole entry, looked up): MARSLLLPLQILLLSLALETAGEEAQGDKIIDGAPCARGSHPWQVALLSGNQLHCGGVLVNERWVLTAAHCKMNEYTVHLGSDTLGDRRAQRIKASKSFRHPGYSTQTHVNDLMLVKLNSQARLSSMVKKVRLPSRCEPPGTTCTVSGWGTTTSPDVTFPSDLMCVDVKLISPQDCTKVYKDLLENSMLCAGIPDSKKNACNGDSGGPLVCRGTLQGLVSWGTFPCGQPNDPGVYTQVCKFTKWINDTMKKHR
ADAM17 inh: ADAM17 inhibition, QFRET primary screen; P78536; inhibition, % at 6.95 µM; 370,000 compounds, 0.83% hits; recombinant ADAM17, EDANS/DABCYL FRET peptide cleavage;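 active = inhibition above the mean of compounds lying between control limits plus 3 SD, set per campaign, cut at about 8.5% in these data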
MPTP inh: permeability transition pore inhibition; isolated mouse mitochondria, Ca2+ swelling absorbance, 30 min; inhibition, % at 10 µM; 360,000 compounds, 1.4% hits; AID 602449;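 active = inhibition of 50% or more, scaled per plate between neutral and stimulator controls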
MPTP counter: mitochondrial membrane potential, counter-screen | AID 624504 | isolated mitochondria, Rhodamine 123 fluorescence | 5,000 compounds, 78% hits | shares compounds with MPTP inh | inhibition, % at 10 µM; in the data active = inhibition above about 22%
MPTP abs DR: dose response confirmation of mitochondrial permeability transition pore inhibitors | shares compounds with MPTP inh | isolated mitochondria swelling, absorbance | IC50, µM | 780 compounds, 58% hits | AID 651561; in the data active = IC50 below about 20 µM
MPTP counter DR: counter-screen for mitochondrial permeability transition pore inhibitors, dose response; shares compounds with MPTP inh; isolated mitochondria counterscreen, fluorescence read-out; IC50, µM; 780 compounds, 49% hits; in the data active = IC50 below about 80 µM
Of the large screens only hits and unclear results are named; the others gave an inactive call (follow-up assays come after a bar, where shown); ! = a repeat was not active. In the library only some 4.7% were active in any assay of this set; here they are far more common.

CN(C)CC/C=C1/c2ccccc2Sc2ccc(Cl)cc21	MPTP inh 94.7! | MPTP counter inactive
O=C(NCCc1ccc(F)cc1)Nc1ccc([N+](=O)[O-])cc1	MPTP inh 82 | MPTP counter 79
CNC(=S)/N=C/NOCc1ccc(Cl)cc1Cl	MPTP inh 101 | MPTP counter 95
C[C@H](CO)N1C[C@H](C)[C@@H](CN(C)S(=O)(=O)c2ccccc2)Oc2c(NC(=O)Nc3ccccc3)cccc2C1=O	none
COc1cc(-c2cc(C(=O)Nc3ccc(O)cc3)c3ccccc3n2)cc(OC)c1OC	none
O=C(NC(NC(=S)Nc1cc(Cl)ccc1Cl)C(Cl)(Cl)Cl)c1ccco1 (stereo not drawn)	MPTP inh 81.9 | MPTP counter 72.5
O=C(Nc1ccc(Br)cc1)c1cccc(S(=O)(=O)Nc2cnc3ccccc3c2)c1	rCAG binder 80, MPTP inh 108 | MPTP counter 74
CC(OC(=O)c1cc(Br)ccc1O)C(=O)Nc1ccc(S(=O)(=O)N2CCCC2)cc1 (stereo not drawn)	MPTP inh 87 | MPTP counter 91
COC(=O)c1cn[nH]c1NC(=S)Nc1ccc(C)cc1Cl	MPTP inh 96 | MPTP counter 75
Cc1ccccc1-c1nc(CN2CCC(C(=O)NC3CCN(Cc4ccccc4)CC3)CC2)c(C)o1	MPTP inh 68 | MPTP counter inactive | MPTP abs DR inactive | MPTP counter DR 75
COc1ccc(-c2noc(CNS(=O)(=O)c3ccc(NC(C)=O)cc3)n2)cc1	none
CC1CCCCN1C(=O)c1ccc(CNC(=O)c2cccc(Br)c2)cc1 (stereo not drawn)	none (no result: DSG3 Ab inh, MPTP inh)
Nc1[nH]c(C(=O)c2ccc(Br)cc2)c(-c2ccncc2)c1C(=O)NCCc1c[nH]c2ccccc12	none (no result: DSG3 Ab inh, MPTP inh)
CCOC(=O)C1=c2s/c(=C\c3ccncc3)c(=O)n2C(N)=C(C(=O)OC)C1c1ccncc1 (stereo not drawn)	none
N#C/C(=C/c1ccc(Sc2nc3ccccc3[nH]2)o1)c1cccc(Br)c1	MPTP inh 84 | MPTP counter 98
O=C(N/N=C/c1ccc(OC(=O)c2cccs2)cc1)c1ccccn1	none
Cc1c(C(=O)N/N=C/c2ccc(Cl)cc2)[nH]c2ccc(Cl)cc12	MPTP inh 96 | MPTP counter 67
S=c1[nH]nc(-c2ccccc2)n1/N=C/c1ccc(Cl)cc1	none
COC(=O)c1cn[nH]c1NC(=S)Nc1ccc(Cl)c(Cl)c1	MPTP inh 99 | MPTP counter 81
Cc1cc(C)c(S(=O)(=O)N2CCN(C(=O)c3ccc(-n4cncn4)c([N+](=O)[O-])c3)CC2)c(C)c1	none
CCCCCCn1c(=O)c(Cc2ccccc2)c(O)c2ccccc21	MPTP inh 58 | MPTP counter 59
CCOC(=O)C1=C(Nc2ccccc2)CC(C)(O)C(C(=O)OCC)C1c1ccc(Br)cc1 (stereo not drawn)	MPTP inh 58.6 | MPTP counter inactive | MPTP abs DR inactive | MPTP counter DR inactive
O=C(NCC(O)c1ccccc1)c1ccc(Cl)c(S(=O)(=O)N2CCCCC2)c1 (stereo not drawn)	none
COCCCN1C(=O)[C@H](CC(=O)NCc2ccc(C)o2)[C@]2(C(=O)OC)CCCCC=C12	none (no result: DSG3 Ab inh, MPTP inh)
O=C(Nc1cc(Sc2ccccn2)cc([N+](=O)[O-])c1)c1ccc([N+](=O)[O-])cc1	none
OC(CNCC1CCCO1)Cn1c2ccccc2c2ccccc21 (stereo not drawn)	MPTP inh 74 | MPTP counter inactive | MPTP abs DR 10 | MPTP counter DR inactive
O=C(Nc1ncc(S(=O)(=O)c2ccc([N+](=O)[O-])cc2)s1)c1ccc2ccccc2c1	MPTP inh 94 | MPTP counter 31
Cc1cccc(C)c1NC(=O)C[N+](C)(C)CC(O)COc1cccc2ccccc12 (stereo not drawn)	MPTP inh 81 (no result: DSG3 Ab inh) | MPTP counter inactive | MPTP abs DR 3.3 | MPTP counter DR 51
COc1cc([N+](=O)[O-])ccc1NC(=S)NCc1ccccn1	none
COCCn1c(-c2ccc(OC)cc2)nc2ccccc21	none
COC(=O)[C@]12C[C@H](CC(=O)NCCCN3CCCC3=O)C(=O)N(Cc3ccccc3)C1=C[C@H](C(C)C)O[C@@H]2C1CC1	none (no result: DSG3 Ab inh, MPTP inh)
O=[N+]([O-])c1cc(CS(=O)(=O)Oc2ccc(Cl)cc2)c(O)c([N+](=O)[O-])c1	MPTP inh 74 | MPTP counter 59
Cc1cc(C(=O)CSc2nnc(-c3ccc4c(c3)OCO4)o2)c(C)n1-c1ccc(F)cc1	MPTP inh 94.4 | MPTP counter 41.9
CCCc1ccc(C(=O)NC(=O)c2ccccc2O)cc1	MPTP inh 59.2 | MPTP counter 91.2
O=C(COC(=O)c1ccccc1Cl)Nc1cccc(S(=O)(=O)N2CCCCC2)c1	none
Cc1ccc(C)c2c1cc(C)c1nnc(SCC(=O)N3CCCc4ccccc43)n12	none
OC(COc1ccc(CNCCc2ccc(C(F)(F)F)cc2)cc1)CN1CCCCC1 (stereo not drawn)	MPTP inh 67 | MPTP counter inactive
O=C(Nc1ccc(Cl)c(Cl)c1)Oc1ccc(NC(=O)c2ccco2)cc1	MPTP inh 102 | MPTP counter 77
COC(=O)c1c(NC(=O)Cc2ccccc2)sc2c1CC(C)(C)NC2(C)C	MPTP inh 74 | MPTP counter inactive | MPTP abs DR inactive | MPTP counter DR inactive
Cc1ccc(OCCN2CCN(c3ncnc4sc(C)c(C)c34)CC2)cc1	MPTP inh 97 | MPTP counter 90
COc1cc(S(=O)(=O)Nc2ccc3nc(C)sc3c2)ccc1NC(C)=O	MPTP inh 68 | MPTP counter 86
COc1cc(C2NCC(c3ccc(Cl)cc3Cl)c3c2[nH]c2ccccc32)cc(OC)c1OC (stereo not drawn)	ADAM10 inh 47, ADAM17 inh 22, MPTP inh 88 | MPTP counter inactive | MPTP abs DR inactive | MPTP counter DR inactive
O=C(c1cccc(Cl)c1)N1CCN(c2ccc3c(c2)C2CC3CCN2C(=O)OCc2ccccc2)CC1 (stereo not drawn)	none (no result: DSG3 Ab inh)
CCOc1cc(CNCCSc2nnnn2C)cc(Br)c1OCc1ccc(F)cc1	MPTP inh 93 | MPTP counter inactive | MPTP abs DR inactive | MPTP counter DR 23
CCCCCCc1cc2cc(-c3nnc(-c4ccccc4OC)o3)c(=O)oc2cc1O	MPTP inh 83.9 | MPTP counter inactive
O=C(NCCc1ccc(Cl)cc1)C1CC(=O)N(C2CCCC2)C1 (stereo not drawn)	none
O=C(CCc1ccc(Oc2cc([N+](=O)[O-])cc([N+](=O)[O-])c2)cc1)Nc1cccc(Cl)c1	MPTP inh 97 | MPTP counter 78
COc1cccc2[nH]c3c(N4CCCC(C)C4)ncnc3c12 (stereo not drawn)	none
